Among the data in ChEMBL document CHEMBL1157539, “Thousands of chemical starting points for antimalarial lead identification” (Nature, 2010) are Inhibition values, retold here.

Molecules are shown by their SMILES.

The test system of the first assay is Plasmodium falciparum. The experiment in a line: GSK_TCMDC: Inhibition of Plasmodium falciparum Dd2 in whole red blood cells, using parasite LDH activity as an index of growth. Test compounds present at 2uM. Type of assay: functional.
The term Inhibition denotes how much of the control response was suppressed. A low value points to a weak effect. `Cl.N#CCc1ccc(Nc2nccc(Nc3ccc(Oc4ccccc4)cc3)n2)cc1` registered an Inhibition of 47%.
Still for that read-out and setting: the value for `O=C(O)C(F)(F)F.O=[N+]([O-])c1cccc(CNCC2CCN(Cc3ccc(Cl)c(Cl)c3)CC2)c1` was 41%; that for `COc1cc(C(=O)N2COCC(CCCN3CCC(N4CCCC4)CC3)(c3ccc(Cl)c(Cl)c3)C2)cc(OC)c1OC` (centres undefined) was 70%.
As for `CC1CCCN1Cc1cccc(-c2ccc(C(=O)NCCOc3ccccc3)s2)c1.O=C(O)C(F)(F)F` (centres undefined), the Inhibition is 0%.

The subject of the next assay is HepG2. The experiment in a line: GSK_TCMDC: Percent inhibition of human HepG2 cell line. Test compounds present at 10uM. It is filed as functional.
Compound `Cc1cc(N[C@@H](Cc2ccccc2)C(=O)NCc2cccc(F)c2)nc(NCCCOC(C)C)n1.O=C(O)C(F)(F)F` gave an Inhibition of 10%.
The compound `CN1CCC(OC(=O)c2cc3cc(-c4ccccc4)ccc3n2S(=O)(=O)c2ccccc2)CC1.Cl` came in with an Inhibition of 31%.
On the same count and under the same terms, the same measure for `CCCCCC(=O)N1CCOC(CCN2CCc3c(c4ccccc4n3C)C2)(c2ccc(Cl)c(Cl)c2)C1` (centres undefined): 24%.
Compound `COc1ccc2nccc([C@@H](O)CN3CCC(NCc4cc5c(cc4F)SCC(=O)N5)CC3)c2n1` came in with an Inhibition of 14%.
Same read-out and setting: the same measure for `O=c1cc(NCCCNCc2ccc3c(c2)OC(F)(F)O3)[nH]c2ccccc12`: 0%.
`CCN(C)c1cc(C(=O)N[C@@H](Cc2ccccc2)[C@H](O)CNC(C)(C)c2cccc(OC)c2)cc(N2CCCC2=O)c1` showed an Inhibition of 0%.
For `Cn1nccc1C(=O)NCCNCc1ccc(-c2ccc(-c3nc4cc(F)ccc4[nH]3)cc2)cc1.O=C(O)C(F)(F)F`, the Inhibition is listed as 28%.
In turn, `O=C(/C=C/c1ccc(I)cc1)NCCCCCN1CCC(c2c[nH]c3ccc(O)cc23)CC1` showed an Inhibition of 14%.
With `Cc1cc(N/N=C/c2cccc([N+](=O)[O-])c2)c2ccc(F)cc2n1`, the Inhibition amounted to 0%.
As to `CCc1ccc(NC(=O)N(CCCN2CCN(C)CC2)Cc2csc(-c3ccc(CNCc4ccccc4)cc3)n2)cc1.O=C(O)C(F)(F)F`, the Inhibition came to 17%.
Compound `COc1ccc(-c2nc(NC(=O)Cc3cccc(OC)c3)sc2C)cc1` gave an Inhibition of 1%.
The same measure, in the same setting: the value for `Cc1nc(-c2nc(NCc3ccncc3)ncc2-c2ccsc2)sc1C` was 8%; that for `CCN(CCCN1CCCCC1)c1cc(C)nc(Nc2ccc(C)cc2Br)n1.O=C(O)C(F)(F)F` was 49%.
For the compound `Cc1cccc2nc(-c3ccc(-c4ccc(CNCc5cccc(N)c5)cc4)cc3)[nH]c12.O=C(O)C(F)(F)F`, the Inhibition is reported as 12%.
With `CC(=O)N1N=C(c2ccc(F)cc2)Sc2c1nc(-c1ccccc1)n2C(C)=O`, the Inhibition is given as 0%.
Take `COc1cc2nc(NC3CCN(Cc4ccccc4)CC3)nc(N)c2cc1OC`: the Inhibition is given as 27%.
Consider `CCN(CCCN1CCCC1)c1cc(C)nc(Nc2ccc(Cl)cc2)n1.O=C(O)C(=O)O`, for which the Inhibition is given as 5%.
Same read-out and setting: the value for `COc1ccc2sc(CNCCCNc3cc(=O)c4ccccc4[nH]3)c(Cl)c2c1.Cl` was 1%; that for `Cc1cc(-c2ccc(CNCc3ccc(F)cc3)cc2)ccc1S(=O)(=O)NCCN1CCCC1.O=C(O)C(F)(F)F` was 95%.
On to `COc1ccc(Nc2nc(N/N=C/c3cc(Br)ccc3O)nc(Nc3ccc([N+](=O)[O-])cc3)n2)cc1`, for which the Inhibition is reported as 27%.
`CCNS(=O)(=O)c1ccc(Oc2ccc([N+](=O)[O-])cc2)cc1` yielded an Inhibition of 1%.
Still for that read-out and setting: the same measure for `Cc1cc(N2C(N)=NC(N)=NC2(C)C)ccc1Cl.Cl`: 66%; for `Cc1cccc2nc(-c3cccc(-c4ccc(NC(=O)NCc5cccc(F)c5)cc4)c3)[nH]c12`: 40%.
For `CC(=O)O.CC(C)c1ccc(C2CCN(CCCCNC(=O)c3ccc(NC(=O)c4ccc(C(F)(F)F)cc4)cc3)CC2)c(O)c1`, the Inhibition is 47%.
On the same count and under the same terms, the value for `COc1ccc2ncc(F)c(CCN3CC(O)C(CNCc4ccc5oc(=O)ccc5c4)C3)c2n1.Cl` (centres undefined) was 18%; that for `CC(CN(C)C)C(=O)Nc1cccc(-c2ccc(-c3nc4cc(C(F)(F)F)ccc4[nH]3)cc2)c1` (centres undefined) was 26%.
On to `O=C1OC(c2ccccc2)(c2ccccc2)CN1C1CCN(Cc2ccc(O)c(Cl)c2)C1` (centres undefined), for which the Inhibition is reported as 10%.
`CC(C)N1CCN(c2ccc(OCCCCN3CCN(c4cccc(Cl)c4Cl)CC3)cc2Cl)CC1.Cl` showed an Inhibition of 63%.
Same read-out and setting: the value for `Br.CC(C)(C)c1ccc(OCCCON2C(=N)N=C(N)NC2(C)C)c(C(C)(C)C)c1` was 64%; that for `C[C@@H](Oc1cc(-n2cnc3ccc(NC(=O)CCN4CCCCC4)cc32)sc1C(N)=O)c1ccccc1Cl` was 36%.
On to `O=C(Cc1cccc(Cl)c1)Nc1cccc(-c2c[nH]c3nc(Nc4cccc(O)c4)ncc23)c1.O=C(O)C(F)(F)F`, for which the Inhibition is on record as 23%.
In turn, `Cl.O=S(=O)(c1ccc(OCc2ccc(Cl)cc2)cc1)c1cc2c(c(-c3ccc(F)cc3)c1)CCN(CC1CC1)CC2` showed an Inhibition of 0%.
On the same count and under the same terms, the value for `Cc1ccc2[nH]c3c(NCCCN4CCOCC4)ncnc3c2c1` was 0%; that for `O=C(NCCc1ccccc1)N(Cc1cccc(-c2ccc(CNCCc3ccccc3)cc2)c1)C1CCN(Cc2ccccc2)CC1.O=C(O)C(F)(F)F` was 94%; that for `O=C(/C=C/c1ccc(Cl)c(Cl)c1)NCCCCCN1CC[C@H](NC(=O)Nc2ccc(Oc3ccccc3)cc2)C1` was 47%.
`Cc1cc(NCCC(=O)Nc2ccccc2)nc(NCCc2ccccc2)n1.O=C(O)C(F)(F)F`: the Inhibition is given as 0%.
Still for that read-out and setting: the same measure for `Cl.N#CCc1ccc(Nc2nccc(Nc3ccc(Oc4ccccc4)cc3)n2)cc1`: 0%; for `O=C(O)C(F)(F)F.O=[N+]([O-])c1cccc(CNCC2CCN(Cc3ccc(Cl)c(Cl)c3)CC2)c1`: 9%; for `COc1cc(C(=O)N2COCC(CCCN3CCC(N4CCCC4)CC3)(c3ccc(Cl)c(Cl)c3)C2)cc(OC)c1OC` (centres undefined): 5%.
On to `CC1CCCN1Cc1cccc(-c2ccc(C(=O)NCCOc3ccccc3)s2)c1.O=C(O)C(F)(F)F` (centres undefined), for which the Inhibition turned out to be 26%.
